{"source": "PubChem BioAssay AID2289", "about": "(National Center for Advancing Translational Sciences (NCATS), 2010)", "note": "In all, about 340,000 compounds went through this assay and about 3,300 (0.97%) were called active. Roughly 9% stayed inconclusive and do not appear here. The call rests on the fitted dose curve; in most records, active means well fitted inhibition curve with a large enough effect; inconclusive means small, poorly fitted or top-dose-only effect, or effect the other way; inactive means flat fitted curve, though single readings scatter. The list shows a part of the results.", "data": [{"test": "qHTS Assay for Modulators of miRNAs and/or Inhibitors of miR-21; further: potency means the concentration at half of the fitted maximal effect; nearly all actives have a fitted effect of over 55% in size", "details": "HeLa miR-21-FLuc reporter, luciferase luminescence, 48 h; actives lower the signal", "how_it_was_run": "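HeLa cells endogenously expressing miR-21, stably carrying CMV-driven firefly luciferase with a downstream miR-21 binding site, 2000 cells/well. Titrations up to approximately 40 uM, 48 hours; luciferase luminescence read.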", "values": [{"compound": "CC(C)c1ccc(N(C(=O)c2ccco2)C(C(=O)NC2CCCC2)c2ccncc2)cc1", "note": "(configuration not stated)", "Potency": "6.56 µM (active)"}, {"compound": "Cc1cc(OCc2nc3ccccc3s2)ccc1N", "Potency": "1.17 µM (active)"}, {"compound": "O=C(O)c1ccccc1OCc1nc2ccccc2s1", "Potency": "3.29 µM (active)"}, {"compound": "NC(=O)c1ccccc1OCc1nc2ccccc2s1", "Potency": "1.47 µM (active)"}, {"compound": "OCc1cc(Br)ccc1OCc1nc2ccccc2s1", "Potency": "1.65 µM (active)"}, {"compound": "Cc1ccc2c(c1)COc1c3ccc(C(=O)NCCO)cc3nn1-2", "Potency": "5.21 µM (active)"}, {"compound": "O=C(NCCO)c1ccc2c3n(nc2c1)-c1ccc(Cl)cc1CO3", "Potency": "9.27 µM (active)"}, {"compound": "CC(C)[C@@H](CO)NC(=O)c1ccc2c3n(nc2c1)-c1ccc(Cl)cc1CO3", "Potency": "1.85 µM (active)"}, {"compound": "O=C(Nc1sc2c(c1C(=O)NCc1ccco1)CCCC2)c1cc(=O)c2ccccc2o1", "Potency": "5.85 µM (active)"}, {"compound": "COc1ccc(OCc2cc(C(=O)N(C)Cc3nnc(C)o3)no2)c(Cl)c1", "Potency": "14.7 µM (active)"}, {"compound": "Cc1cc(CN(C)C(=O)c2cc(COc3ccc(F)cc3Cl)on2)n[nH]1", "Potency": "10.4 µM (active)"}, {"compound": "Cc1nnc(CN(C)C(=O)c2cc(COc3ccc(F)cc3Cl)on2)o1", "Potency": "13.1 µM (active)"}, {"compound": "N#CCCN1CCN(C(=S)c2ccc(-c3cccc(Cl)c3)o2)CC1", "Potency": "13.1 µM (active)"}, {"compound": "O=[N+]([O-])c1cccc(-c2ccc(C(=S)N3CCOCC3)o2)c1", "Potency": "1.04 µM (active)"}, {"compound": "S=C(c1ccc(-c2cccc(Cl)c2)o1)N1CCCCC1", "Potency": "1.31 µM (active)"}, {"compound": "S=C(c1ccc(-c2ccc(Cl)c(Cl)c2)o1)N1CCOCC1", "Potency": "1.47 µM (active)"}, {"compound": "S=C(c1ccc(-c2cccc(Cl)c2)o1)N1CCOCC1", "Potency": "3.69 µM (active)"}, {"compound": "COCCN=C1NN=C(c2ccc(C)c([N+](=O)[O-])c2)CS1", "Potency": "4.14 µM (active)"}, {"compound": "C=C(C)CSc1nncn1/N=C/c1ccc(OC)cc1", "Potency": "11.7 µM (active)"}, {"compound": "C=CCSc1nncn1/N=C/c1ccc(OC)cc1", "Potency": "2.61 µM (active)"}, {"compound": "Cn1cccc1-c1nc2ccc([N+](=O)[O-])cc2[nH]1", "Potency": "2.07 µM (active)"}, {"compound": "O=[N+]([O-])c1ccc2nc(-c3ccncc3)[nH]c2c1", "Potency": "18.5 µM (active)"}, {"compound": "Fc1cc2nc(-c3ccncc3)[nH]c2cc1F", "Potency": "16.5 µM (active)"}, {"compound": "COc1cc(OC)cc(C(=O)Nc2ccc3nc4n(c(=O)c3c2)CCCCC4)c1", "Potency": "2.33 µM (active)"}, {"compound": "COc1ccc(-c2cc3nc4n(c(=O)c3s2)CCCCC4)cc1", "Potency": "0.369 µM (active)"}, {"compound": "CC1CCn2c(nc3cc(C(=O)NCc4ccccc4)ccc32)C1", "note": "(configuration not stated)", "Potency": "7.36 µM (active)"}, {"compound": "Cc1ccc(CNC(=O)c2ccc3c(c2)nc2n3CCCC2)cc1", "Potency": "18.5 µM (active)"}, {"compound": "CCOc1ccc(CNC(=O)c2ccc3c(c2)nc2n3CCCCC2)cc1", "Potency": "2.07 µM (active)"}, {"compound": "COc1ccc(CNC(=O)c2ccc3c(c2)nc2n3CCCCC2)cc1", "Potency": "4.65 µM (active)"}, {"compound": "COc1ccc(N=C2C(=Nc3ccc(OC)cc3)N(c3ccccc3)C(=S)N2C(=O)c2ccc(Cl)cc2)cc1", "Potency": "5.21 µM (active)"}, {"compound": "COc1ccc(-c2csc(NC(=O)COC(=O)c3ccco3)n2)cc1", "Potency": "3.69 µM (active)"}, {"compound": "CCc1ccc(-c2csc(NC(=O)Oc3ccccc3)n2)cc1", "Potency": "3.69 µM (active)"}, {"compound": "CCc1ccc(-c2csc(NC(=O)COC(=O)CCc3nc4ccccc4s3)n2)cc1", "Potency": "2.07 µM (active)"}, {"compound": "Cc1nc(N)sc1N=Nc1ccc(F)cc1", "Potency": "4.65 µM (active)"}, {"compound": "Cc1nc(N)sc1N=Nc1ccccc1C(F)(F)F", "Potency": "5.21 µM (active)"}, {"compound": "Cc1nc(N)sc1N=Nc1ccc(Br)cc1", "Potency": "0.736 µM (active)"}, {"compound": "Cc1cccc(-n2ncc3c(N(CCO)CCO)ncnc32)c1", "Potency": "5.21 µM (active)"}, {"compound": "COCCN(CCOC)c1ncnc2c1cnn2-c1ccc(Cl)cc1", "Potency": "7.36 µM (active)"}, {"compound": "CCCCN(c1ccccc1)c1ncnc2c1cnn2-c1ccc(Cl)cc1", "Potency": "5.85 µM (active)"}, {"compound": "CCN(c1ccccc1)c1ncnc2c1cnn2-c1ccccc1", "Potency": "7.36 µM (active)"}, {"compound": "Cc1ccc2c(c1)c1cccc3c1n2CCN3CCC(N)=O", "Potency": "6.56 µM (active)"}, {"compound": "CC(=O)N1CCn2c3ccc(C)cc3c3cccc1c32", "Potency": "14.7 µM (active)"}, {"compound": "CC(C)(C)c1ccc(OCc2nc(-c3ccccn3)no2)c(Br)c1", "Potency": "1.65 µM (active)"}, {"compound": "Clc1ccc(OCc2nc(-c3ccncc3)no2)c(Br)c1", "Potency": "1.65 µM (active)"}, {"compound": "CC(Oc1ccc(Cl)cc1Cl)c1nc(-c2ccccn2)no1", "note": "(configuration not stated)", "Potency": "6.56 µM (active)"}, {"compound": "Clc1cc(Cl)c(OCc2nc(-c3ccccn3)no2)cc1Cl", "Potency": "0.736 µM (active)"}, {"compound": "Nc1cnc(Nc2ccc(Br)cc2)nc1N", "Potency": "11.7 µM (active)"}, {"compound": "Cc1ccc2c(c1)-c1nc3ccccc3cc1C2=NC1CCCCC1", "Potency": "0.656 µM (active)"}, {"compound": "CCCCn1cnc2c(sc3nc4c(cc32)CSC(C)(C)C4)c1=O", "Potency": "0.585 µM (active)"}, {"compound": "CC(C)CCn1cnc2c(sc3nc4c(cc32)CSC(C)(C)C4)c1=O", "Potency": "0.293 µM (active)"}, {"compound": "O=C(COc1ccccc1)Nc1ccc(Cl)cc1Cl", "Potency": "5.85 µM (active)"}, {"compound": "COc1ccc(C(=O)COc2ccccc2C#N)cc1", "Potency": "4.65 µM (active)"}, {"compound": "COc1cccc(NC(=O)COc2ccc(C)cc2)c1", "Potency": "7.36 µM (active)"}, {"compound": "NC(=O)c1ccccc1NC(=O)COc1ccc(Cl)cc1", "Potency": "4.65 µM (active)"}, {"compound": "COC(=O)c1ccc(OCC(=O)c2cccc(OC)c2)cc1", "Potency": "10.4 µM (active)"}, {"compound": "Cc1ccc(OCC(=O)Nc2ccccc2C(N)=O)cc1", "Potency": "1.17 µM (active)"}, {"compound": "Cc1sc2c(c1C)C(=O)NC(c1ccccc1F)N2", "note": "(configuration not stated)", "Potency": "7.36 µM (active)"}, {"compound": "Cc1ccc(OCCOc2cccc(Br)c2)c([N+](=O)[O-])n1", "Potency": "6.56 µM (active)"}, {"compound": "COc1ccc(OCCOc2ccc(C)nc2[N+](=O)[O-])cc1", "Potency": "13.1 µM (active)"}, {"compound": "Cc1ccc(OCCOc2ccc(Br)cc2)c([N+](=O)[O-])n1", "Potency": "5.85 µM (active)"}, {"compound": "COc1ccc(OCCOc2ccccc2[N+](=O)[O-])cc1", "Potency": "6.56 µM (active)"}, {"compound": "O=C(O)c1cccc(-c2nnn(Cc3ccccc3Cl)n2)c1", "Potency": "0.414 µM (active)"}, {"compound": "O=C(O)c1cccc(-c2nnn(Cc3ccccc3)n2)c1", "Potency": "2.33 µM (active)"}, {"compound": "CC(C)(C)c1ccc(C(=O)NCc2ccccc2)cc1", "Potency": "14.7 µM (active)"}, {"compound": "COc1ccc(CNC(=O)c2ccc(C(C)(C)C)cc2)cc1", "Potency": "5.85 µM (active)"}, {"compound": "CC(C)(C)c1ccc(C(=O)NCCC(=O)N2CCCC2)cc1", "Potency": "2.33 µM (active)"}, {"compound": "CCCc1nn(C)c(C(=O)Nc2ccccc2)c1Cl", "Potency": "1.85 µM (active)"}, {"compound": "CCCc1nn(C)c(C(=O)Nc2cccc(Cl)c2)c1Cl", "Potency": "7.36 µM (active)"}, {"compound": "CCCc1nn(C)c(C(=O)Nc2cccc(C)c2)c1Cl", "Potency": "5.21 µM (active)"}, {"compound": "CCCc1nn(C)c(C(=O)Nc2ccc3ccccc3c2)c1Cl", "Potency": "7.36 µM (active)"}, {"compound": "CCC1CN(C(=O)Nc2cccc3c2CCCC3)c2cc(C)ccc2O1", "note": "(configuration not stated)", "Potency": "7.36 µM (active)"}, {"compound": "COc1ccc(/C=C/c2nc3ccccc3n2Cc2ccc(OC)c(OC)c2)cc1", "Potency": "1.47 µM (active)"}, {"compound": "C/C(=N\\NC(=O)OC(C)(C)C)c1ccccc1Br", "Potency": "14.7 µM (active)"}, {"compound": "CCOC(=O)c1cnn2c(C)cc(-c3ccc(F)cc3)nc12", "Potency": "4.14 µM (active)"}, {"compound": "O=C(O)c1ccc(S(=O)(=O)c2ccc3c(c2)C(=O)N(NC(=O)c2ccccc2)C3=O)cc1", "Potency": "4.14 µM (active)"}, {"compound": "COc1ccc(-c2cc(C(=O)N3CCCCC3)no2)cc1OC", "Potency": "7.36 µM (active)"}, {"compound": "COc1ccc(-c2cc(C(=O)N3CCCCCC3)no2)cc1OC", "Potency": "16.5 µM (active)"}, {"compound": "COc1ccc(-c2cc(C(=O)N3CCCC3)no2)cc1OC", "Potency": "5.85 µM (active)"}, {"compound": "Cc1ccc(/C=C/C(=O)Nc2ncc(C)s2)o1", "Potency": "1.04 µM (active)"}, {"compound": "Cc1csc(NC(=O)/C=C/c2ccc(C)o2)n1", "Potency": "5.21 µM (active)"}, {"compound": "CCOC(=O)C(C)On1c(-c2ccc(Cl)cc2)nc2ccc([N+](=O)[O-])cc21", "note": "(configuration not stated)", "Potency": "3.69 µM (active)"}, {"compound": "Cn1ccc(C(=O)Nc2ccc(Br)cc2Br)n1", "Potency": "0.521 µM (active)"}, {"compound": "Cc1ccc(NC(=O)c2cnccn2)c(Br)c1", "Potency": "5.85 µM (active)"}, {"compound": "O=C(Nc1ccccc1-c1ccccc1)c1cnccn1", "Potency": "13.1 µM (active)"}, {"compound": "O=C(Nc1ccccc1-c1ccccc1)c1ccc(=O)[nH]n1", "Potency": "14.7 µM (active)"}, {"compound": "CN(C)CCCN(C(=O)c1ccc2c(c1)OCCO2)c1nc2ccccc2s1", "Potency": "18.5 µM (active)"}, {"compound": "O=C(c1ccc2c(c1)OCCO2)N(Cc1cccnc1)c1nc2ccc(F)cc2s1", "Potency": "4.14 µM (active)"}, {"compound": "CCc1ccc2nc(N(Cc3cccnc3)C(C)=O)sc2c1", "Potency": "16.5 µM (active)"}, {"compound": "CN(C)CCCN(C(=O)c1sc2ccccc2c1Cl)c1nc2ccc(F)cc2s1", "Potency": "9.27 µM (active)"}, {"compound": "Cc1cc(C)nc(SCc2csc(-c3ccccc3)n2)n1", "Potency": "1.65 µM (active)"}, {"compound": "COc1ccccc1NS(=O)(=O)c1cccc(NC(=O)c2cc3ccccc3oc2=O)c1", "Potency": "4.65 µM (active)"}, {"compound": "COc1ccc(S(=O)(=O)Nc2ccccc2OC)cc1NC(=O)c1cc2ccccc2oc1=O", "Potency": "6.56 µM (active)"}, {"compound": "COc1ccc(Cl)cc1NC(=O)Cn1ccn(Cc2ccc(C)cc2)c(=O)c1=O", "Potency": "7.36 µM (active)"}, {"compound": "COCCNC(=O)c1cc(-c2cccs2)on1", "Potency": "13.1 µM (active)"}, {"compound": "O=C(NCCCN1CCOCC1)c1cc(-c2cccs2)on1", "Potency": "16.5 µM (active)"}, {"compound": "O=C(NCCN1CCOCC1)c1cc(-c2cccs2)on1", "Potency": "14.7 µM (active)"}, {"compound": "COCCNC(=O)c1cc(-c2cccc(Cl)c2)on1", "Potency": "4.14 µM (active)"}, {"compound": "O=C(NCCc1ccccc1)c1nc(-c2cccs2)no1", "Potency": "11.7 µM (active)"}, {"compound": "COc1cc(/C=N/n2cnnc2)ccc1OCc1ccc(C)cc1", "Potency": "4.14 µM (active)"}, {"compound": "COc1cc(/C=N/n2cnnc2)ccc1OCc1ccccc1", "Potency": "18.5 µM (active)"}, {"compound": "Cc1n[nH]c(=S)n1/N=C/c1ccccc1OCc1ccc(Cl)cc1", "Potency": "14.7 µM (active)"}, {"compound": "COc1cc(/C=N/n2c(C)n[nH]c2=S)ccc1OCc1ccccc1", "Potency": "6.56 µM (active)"}]}]}
